Inconclusive results are not listed. Where a structure was tested more than once in an assay, its records may differ in their call. The source made the active and inactive calls. How the source made its calls, unless noted: active means hit-call score of the fitted dose curve at least 0.9, where 1 is the maximum; inactive means score below 0.9.
Key:
[1] = target: human Retinoid X Receptor beta (RXRb), RXRB (gene 6257) (UniProt P28702); assay: ATG_RXRb_TRANS: Attagene TRANS-FACTORIAL HepG2 Assay for human Retinoid X Receptor beta (RXRb) (AID 2283013; active means hit-call score of the fitted dose curve at least 0.9, where 1 is the maximum)
Method in brief: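 HepG2 cells transiently transfected with multiplexed reporter units driven by GAL4-UAS and exogenous chimeric NR-Gal4 proteins; treated 24 h. Reporter mRNA measured by RT-PCR, 6-FAM labelling and capillary electrophoresis; gain-of-signal fitted versus DMSO baseline.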

[2] = target: human Thyroid Receptor alpha (THRa1), THRA (gene 7067) (UniProt P10827); assay: ATG_THRa1_TRANS: Attagene TRANS-FACTORIAL HepG2 Assay for human Thyroid Receptor alpha (THRa1) (AID 2283014; active means hit-call score of the fitted dose curve at least 0.9, where 1 is the maximum)
Method in brief: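 HepG2 cells transiently transfected with multiplexed GAL4-UAS reporter units for exogenous chimeric THRa1-Gal4; reporter mRNA measured 24 h after dosing by RT-PCR, 6-FAM labelling, HpaI digestion and capillary electrophoresis. Gain-of-signal fitted versus DMSO baseline.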

[3] = read-out: E-selectin (Homo sapiens) (UniProt P16581); assay: BSK_3C_Eselectin: BioMAP Diversity Plus: 3C Assay for Eselectin Biomarker Activity (AID 2283015); settings: primary human endothelial cells (HUVEC); actives raise or lower the signal
Method in brief: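 Primary human umbilical vein endothelial cells (3C system) were dosed with chemical and cell-surface E-selectin measured by ELISA 24 h later. Bidirectional curve fitting used DMSO as negative control and baseline.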

[4] = read-out: Interleukin-1 alpha (IL1a), IL1A (gene 3552); assay: BSK_BE3C_IL1a: BioMAP Diversity Plus: BE3C Assay for Interleukin-1 alpha (IL1a) Biomarker Activity (AID 2283016); settings: primary human bronchial epithelial cells; actives raise or lower the signal
Method in brief: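 Human primary bronchial epithelial cells (BE3C system) were dosed with compound and IL-1a measured by ELISA 24 h later. Activity was fitted bidirectionally against DMSO baseline; cytotoxicity was tracked in parallel cultures by SRB total-protein staining.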

[5] = read-out: Monocyte Chemoattractant Protein-1 (MCP1), CCL2 (gene 6347); assay: BSK_3C_MCP1: BioMAP Diversity Plus: 3C Assay for Monocyte Chemoattractant Protein-1 (MCP1) Biomarker Activity (AID 2283017); settings: primary human endothelial cells (HUVEC); actives raise or lower the signal
Method in brief: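 Primary human umbilical vein endothelial cells (3C system) were exposed to test chemical for 24 h, after which MCP-1 was quantified by ELISA. Activity was fitted bidirectionally against DMSO as negative control and baseline.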

[6] = read-out: Monocyte Chemoattractant Protein-1 (MCP1), CCL2 (gene 6347); assay: BSK_4H_MCP1: BioMAP Diversity Plus: 4H Assay for Monocyte Chemoattractant Protein-1 (MCP1) Biomarker Activity (AID 2283018); settings: primary human endothelial cells (HUVEC); actives raise or lower the signal
Method in brief: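 Human umbilical vein endothelial cells (4H system) dosed with chemical; MCP-1 measured by ELISA 24 h after dosing. Bidirectional curve fitting against DMSO negative control as baseline; parallel SRB total-protein staining tracks overt cytotoxicity.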

[7] = read-out: Human Leukocyte Antigen - DR isotype (HLADR), HLA-DRA (gene 3122); assay: BSK_3C_HLADR: BioMAP Diversity Plus: 3C Assay for Human Leukocyte Antigen - DR isotype (HLADR) Biomarker Activity (AID 2283019); settings: primary human endothelial cells (HUVEC); actives raise or lower the signal
Method in brief: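 Primary human umbilical vein endothelial cells (3C system) were dosed with compound and cell-surface HLA-DR was quantified by ELISA at 24 h. Activity was fitted bidirectionally against DMSO as negative control and baseline.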

[8] = read-out: Interleukin-8 (IL8), CXCL8 (gene 3576); assay: BSK_3C_IL8: BioMAP Diversity Plus: 3C Assay for Interleukin-8 (IL8) Biomarker Activity (AID 2283020); settings: primary human endothelial cells (HUVEC); actives raise or lower the signal
Method in brief: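 Primary human umbilical vein endothelial cells (3C system) were exposed to test chemical for 24 h, then IL-8 was quantified by ELISA. Responses were fitted bidirectionally against DMSO vehicle as baseline.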

[9] = read-out: Monokine induced gamma interferon (MIG), CXCL9 (gene 4283); assay: BSK_3C_MIG: BioMAP Diversity Plus: 3C Assay for Monokine induced gamma interferon (MIG) Biomarker Activity (AID 2283021); settings: primary human endothelial cells (HUVEC); actives raise or lower the signal;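 on AC50: MIG protein level measured by immunoassay in the treated endothelial cultures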
Method in brief: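 Primary human umbilical vein endothelial cells in the 3C system were exposed to chemical for 24 h, after which MIG was quantified by ELISA. Activity was fitted bidirectionally against DMSO as negative control and baseline.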

[10] = target: human Vitamin D Receptor (VDR), VDR (gene 7421) (UniProt P11473); assay: ATG_VDR_TRANS: Attagene TRANS-FACTORIAL HepG2 Assay for human Vitamin D Receptor (VDR) (AID 2283022; active means hit-call score of the fitted dose curve at least 0.9, where 1 is the maximum)
Method in brief: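 HepG2 cells were transiently transfected with multiple GAL4-UAS reporter units, so signal reflects exogenous chimeric receptor-Gal4 activity. After 24 h compound exposure, reporter mRNA was measured by RT-PCR, fluorescent labelling and capillary electrophoresis, fitted for gain of signal versus DMSO.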

[11] = BSK_3C_SRB: Viability Assessment in the BioMAP Diversity Plus: 3C Assay (AID 2283023); settings: primary human endothelial cells (HUVEC);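 further: fitted both ways against DMSO so a hit may be signal rise or drop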
Method in brief: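 Primary human umbilical vein endothelial cells in the 3C system were read 24 h after compound dosing. Total protein was stained with 0.1% sulforhodamine B after 10% TCA fixation and read at 560 nm, with bidirectional fitting against DMSO as baseline.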

[12] = read-out: Matrix Metallopeptidase 1 (MMP1), MMP1 (gene 4312); assay: BSK_BE3C_MMP1: BioMAP Diversity Plus: BE3C Assay for Matrix Metallopeptidase 1 (MMP1) Biomarker Activity (AID 2283024); settings: primary human bronchial epithelial cells; actives raise or lower the signal
Method in brief: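 Primary human bronchial epithelial cells were dosed with test chemicals, and MMP1 levels were measured by ELISA 24 h later. Data were fitted bidirectionally against DMSO as the negative control and activity baseline.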

[13] = BSK_3C_Vis: BioMAP Diversity Plus: 3C Assay for Morphology Visualization (AID 2283025); settings: primary human endothelial cells (HUVEC);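 further: fitted both ways so gain or loss versus DMSO counts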
Method in brief: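 Human umbilical vein endothelial cells in the 3C system were imaged by light microscopy 24 h after chemical dosing to record cell morphology. Activity was fitted bidirectionally against DMSO as negative control and baseline; the endpoint serves as a background control.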

[14] = read-out: Pselectin, SELP (gene 6403); assay: BSK_4H_Pselectin: BioMAP Diversity Plus: 4H Assay for Pselectin Biomarker Activity (AID 2283026); settings: primary human endothelial cells (HUVEC); actives raise or lower the signal
Method in brief: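 Primary human umbilical vein endothelial cells were exposed to test chemical for 24 h, then cell-surface P-selectin was quantified by ELISA. Activity was fitted bidirectionally against DMSO as negative control and baseline.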

[15] = BSK_BE3C_SRB: Viability Assessment in the BioMAP Diversity Plus: BE3C Assay (AID 2283028); settings: primary human bronchial epithelial cells;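 on AC50: fitted both ways so AC50 may mark signal gain or loss versus DMSO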
Method in brief: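 Human primary bronchial epithelial cells were exposed to test chemicals for 24 h. Total protein in parallel cultures was then measured by staining with 0.1% sulforhodamine B after 10% TCA fixation, with absorbance read at 560 nm. Activity was fitted bidirectionally against DMSO.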

[16] = read-out: Thrombomodulin, THBD (gene 7056); assay: BSK_3C_Thrombomodulin: BioMAP Diversity Plus: 3C Assay for Thrombomodulin Biomarker Activity (AID 2283029); settings: primary human endothelial cells (HUVEC); actives raise or lower the signal
Method in brief: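 Primary human umbilical vein endothelial cells (3C system) were exposed to chemical for 24 h, then thrombomodulin levels were measured by ELISA. Activity was fitted bidirectionally against the DMSO negative control as baseline.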

[17] = read-out: Vascular endothelial growth factor receptor 2 (Homo sapiens) (UniProt P35968); assay: BSK_4H_VEGFRII: BioMAP Diversity Plus: 4H Assay for Vascular endothelial growth factor receptor 2 (VEGFR2) Biomarker Activity (AID 2283031); settings: primary human endothelial cells (HUVEC); actives raise or lower the signal
Method in brief: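 Primary human umbilical vein endothelial cells in the BioMAP 4H system were dosed with test chemical, and 24 h later VEGFRII was measured by ELISA. Activity was fitted bidirectionally against DMSO as negative control and baseline.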

[18] = read-out: Human Leukocyte Antigen - DR isotype (HLADR), HLA-DRA (gene 3122); assay: BSK_BE3C_HLADR: BioMAP Diversity Plus: BE3C Assay for Human Leukocyte Antigen - DR isotype (HLADR) Biomarker Activity (AID 2283032); settings: primary human bronchial epithelial cells; actives raise or lower the signal
Method in brief: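 Human primary bronchial epithelial cells in the BE3C system were exposed to chemicals for 24 h, after which HLA-DR levels were quantified by ELISA. Activity was fitted bidirectionally, gain or loss of signal, against DMSO as negative control and baseline.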

[19] = read-out: Vascular cell adhesion molecule 1 (VCAM1), VCAM1 (gene 7412); assay: BSK_4H_VCAM1: BioMAP Diversity Plus: 4H Assay for Vascular cell adhesion molecule 1 (VCAM1) Biomarker Activity (AID 2283033); settings: primary human endothelial cells (HUVEC); actives raise or lower the signal
Method in brief: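 Primary human umbilical vein endothelial cells were exposed to chemicals for 24 h, after which VCAM-1 was quantified by ELISA. Responses were fitted bidirectionally against DMSO as negative control and activity baseline.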

[20] = read-out: Interferon-gamma inducible Protein 10 (IP10), CXCL10 (gene 3627); assay: BSK_BE3C_IP10: BioMAP Diversity Plus: BE3C Assay for Interferon-gamma inducible Protein 10 (IP10) Biomarker Activity (AID 2283034); settings: primary human bronchial epithelial cells; actives raise or lower the signal
Method in brief: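 Human primary bronchial epithelial cells were exposed to chemicals for 24 hours, after which IP-10 levels were measured by ELISA. Data were fitted bidirectionally against DMSO, which served as the negative control and activity baseline.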

Measured: AC50

Sequence of human Thyroid Receptor alpha (THRa1), THRA (gene 7067) (P10827 whole entry, looked up, the tested form may be a part): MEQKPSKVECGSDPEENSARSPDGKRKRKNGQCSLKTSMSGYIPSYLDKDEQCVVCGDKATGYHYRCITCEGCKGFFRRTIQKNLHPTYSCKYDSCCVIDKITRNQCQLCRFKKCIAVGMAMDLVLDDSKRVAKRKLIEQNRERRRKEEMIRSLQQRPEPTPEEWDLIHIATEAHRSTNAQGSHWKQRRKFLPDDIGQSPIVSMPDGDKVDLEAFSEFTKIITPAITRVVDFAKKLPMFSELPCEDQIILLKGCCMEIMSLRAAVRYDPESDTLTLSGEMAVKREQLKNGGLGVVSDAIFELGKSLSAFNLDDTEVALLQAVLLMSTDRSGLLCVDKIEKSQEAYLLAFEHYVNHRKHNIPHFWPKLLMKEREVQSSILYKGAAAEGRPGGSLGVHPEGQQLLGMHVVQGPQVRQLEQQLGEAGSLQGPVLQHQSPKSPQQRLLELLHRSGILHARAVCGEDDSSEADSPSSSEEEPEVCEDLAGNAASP
Sequence of human Vitamin D Receptor (VDR), VDR (gene 7421) (P11473 whole entry, looked up, the tested form may be a part): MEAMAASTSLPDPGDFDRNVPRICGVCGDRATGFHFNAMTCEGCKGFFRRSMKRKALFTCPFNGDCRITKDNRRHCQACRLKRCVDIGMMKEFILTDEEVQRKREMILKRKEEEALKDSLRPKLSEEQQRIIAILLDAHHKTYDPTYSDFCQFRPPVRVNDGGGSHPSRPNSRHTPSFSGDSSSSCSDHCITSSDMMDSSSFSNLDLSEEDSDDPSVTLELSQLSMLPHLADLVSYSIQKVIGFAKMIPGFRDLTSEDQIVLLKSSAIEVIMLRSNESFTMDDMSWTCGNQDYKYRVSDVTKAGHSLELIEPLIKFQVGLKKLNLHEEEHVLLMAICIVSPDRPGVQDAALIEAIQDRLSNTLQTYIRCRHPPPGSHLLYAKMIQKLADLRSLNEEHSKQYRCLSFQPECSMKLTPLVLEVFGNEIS
Sequence of E-selectin (Homo sapiens) (P16581 whole entry, looked up): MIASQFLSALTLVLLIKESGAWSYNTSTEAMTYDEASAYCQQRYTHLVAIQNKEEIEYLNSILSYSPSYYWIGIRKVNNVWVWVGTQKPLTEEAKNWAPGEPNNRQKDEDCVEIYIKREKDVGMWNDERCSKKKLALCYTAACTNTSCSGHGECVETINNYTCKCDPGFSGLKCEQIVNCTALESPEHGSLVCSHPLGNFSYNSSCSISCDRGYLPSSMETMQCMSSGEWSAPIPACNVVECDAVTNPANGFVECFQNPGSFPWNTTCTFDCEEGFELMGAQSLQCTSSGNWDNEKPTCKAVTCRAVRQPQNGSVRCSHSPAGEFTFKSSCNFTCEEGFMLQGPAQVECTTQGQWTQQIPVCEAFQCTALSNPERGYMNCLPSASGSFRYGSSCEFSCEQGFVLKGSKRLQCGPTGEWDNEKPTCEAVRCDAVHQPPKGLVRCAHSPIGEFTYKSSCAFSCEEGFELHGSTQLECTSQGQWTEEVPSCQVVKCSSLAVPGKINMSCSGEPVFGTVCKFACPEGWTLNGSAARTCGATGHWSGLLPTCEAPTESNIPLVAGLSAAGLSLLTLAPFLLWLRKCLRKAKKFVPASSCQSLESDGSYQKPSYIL
Sequence of human Retinoid X Receptor beta (RXRb), RXRB (gene 6257) (P28702 whole entry, looked up, the tested form may be a part): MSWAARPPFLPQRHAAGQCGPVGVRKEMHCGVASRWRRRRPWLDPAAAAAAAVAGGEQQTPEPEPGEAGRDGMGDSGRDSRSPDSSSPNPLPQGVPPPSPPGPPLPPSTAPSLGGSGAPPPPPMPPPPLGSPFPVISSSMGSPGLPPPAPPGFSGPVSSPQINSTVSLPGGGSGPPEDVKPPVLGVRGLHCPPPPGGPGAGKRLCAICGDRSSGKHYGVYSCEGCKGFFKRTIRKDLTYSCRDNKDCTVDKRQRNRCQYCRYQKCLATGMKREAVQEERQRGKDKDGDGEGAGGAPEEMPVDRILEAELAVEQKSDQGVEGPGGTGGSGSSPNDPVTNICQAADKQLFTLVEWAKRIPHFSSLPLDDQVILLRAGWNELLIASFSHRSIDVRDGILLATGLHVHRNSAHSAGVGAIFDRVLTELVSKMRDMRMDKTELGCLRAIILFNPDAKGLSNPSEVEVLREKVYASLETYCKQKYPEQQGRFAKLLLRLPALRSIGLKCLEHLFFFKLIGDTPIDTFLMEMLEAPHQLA

CCCCCCCCC(=O)OCC
inactive: [1] | [2]

C#CC1(O)CC[C@H]2[C@@H]3CCC4=CCCC[C@@H]4[C@H]3CC[C@@]21C (some centres undefined)
active: [3] 8.71 µM | [4] 35.5 µM | [5] 11 µM | [6] 9.46 µM | [7] 10.8 µM | [8] 10.2 µM | [9] 12.9 µM | [11] 6.9 µM | [12] 36.4 µM | [13] 8.8 µM | [14] 11.4 µM | [15] 29.9 µM | [16] 12 µM | [18] 33.3 µM | [19] 15.1 µM | [20] 34.8 µM
inactive: [1] | [2] | [10] | [17]

O=c1[nH]nc(-c2ccc([N+](=O)[O-])o2)o1
inactive: [1] | [2]

O=C(c1ccc(O)cc1)c1ccc(O)cc1O
inactive: [1] | [2] | [3] | [4] | [5] | [6] | [7] | [8] | [9] | [11] | [12] | [14] | [15] | [16] | [17] | [18] | [19] | [20]
active: [12] 12.9 µM | [18] 20 µM

Cc1ccc(C(C)(C)C)cc1
inactive: [1] | [2]

Cc1ccc(OC(=O)CC(C)C)cc1
inactive: [1] | [2]

O=C1CCCCCCCCCCCCCCCO1
inactive: [2]
active: [1] 70.4 µM

c1ccc2c(c1)ccc1cc3c(ccc4ccccc43)cc12
active: [12] 0.015 µM | [13] 35.7 µM
inactive: [1] | [2] | [3] | [4] | [5] | [6] | [7] | [8] | [9] | [11] | [13] | [14] | [15] | [16] | [17] | [18] | [19] | [20]

CC(=O)Nc1ccc2c(c1)Cc1cc(NC(C)=O)ccc1-2
inactive: [1] | [2] | [10]

COc1ccc([C@@H]2CC(=O)c3c(O)cc(O[C@@H]4O[C@H](CO[C@@H]5O[C@@H](C)[C@H](O)[C@@H](O)[C@H]5O)[C@@H](O)[C@H](O)[C@H]4O)cc3O2)cc1OC
inactive: [1] | [2] | [10]

CNC(=S)NN
inactive: [1] | [2]

C=CCOc1c(Br)cc(Br)cc1Br
active: [1] 6.51 µM | [3] 20 µM | [4] 20 µM | [5] 20 µM | [6] 20 µM | [7] 24.8 µM | [11] 29.3 µM | [12] 3.97 µM | [13] 14.1 µM | [14] 20 µM | [15] 31.4 µM | [16] 3.97 µM | [18] 29 µM | [19] 31.5 µM | [20] 30.9 µM
inactive: [2] | [8] | [9] | [10] | [17]

Nc1ccc(Oc2ccc(N)c(N)c2)cc1
inactive: [1] | [2]

O=C(O)CCCCCCCCCC(=O)O
inactive: [1] | [2]

CCCCC(CC)COC(=O)c1ccccc1 (centres undefined)
inactive: [2] | [10]
active: [1] 60.9 µM

O=C1CC2CC1C1CCCC21 (centres undefined)
inactive: [1] | [2]

CCCCCCCCCCCCCCCC[N+](C)(C)CC
active: [1] 13 µM | [2] 12.1 µM | [3] 3.48 µM | [4] 7.31 µM | [5] 2.66 µM | [6] 0.845 µM | [7] 0.932 µM | [8] 3.73 µM | [9] 4.05 µM | [11] 0.697 µM | [12] 3.2 µM | [13] 0.533 µM | [14] 6.2 µM | [15] 5.12 µM | [16] 2.35 µM | [18] 2.28 µM | [19] 1.9 µM | [20] 2.19 µM

O=C(Nc1ccccc1)c1ccccc1O
inactive: [1] | [2]

O=C(Nc1ccccc1SSc1ccccc1NC(=O)c1ccccc1)c1ccccc1
active: [5] 8.27 µM | [6] 9.13 µM | [7] 10 µM | [13] 14.1 µM | [16] 5.7 µM | [19] 20 µM | [20] 1.03 µM
not listed: [10]
inactive: all other assays above

C=CCOCC(O)CCl (centres undefined)
inactive: all assays above

CCCCCCCC(C)=O
inactive: [1] | [2]

CCC(CO)CO
inactive: [1] | [2]

Cc1ccc(C(C)c2ccc(C)c(C)c2)cc1C
inactive: [1] | [2] | [10]

CCCCCCCCCCCSCC(=O)O
inactive: [2] | [10]
active: [1] 11.5 µM

C=CC(=O)OCCOC(=O)C=C
inactive: [1] | [10]
active: [2] 26.9 µM
